Screening data: PubChem, several laboratories
Shown are actives, neighbours in structure and some others; about 3% of the full set was active somewhere.
TWEAK Fn14 block: TWEAK-Fn14 signaling inhibition. TWEAK-stimulated Fn14 reporter cells, luciferase luminescence, 8 h. inhibition, % at 10 µM. actives 2% (n = 360,000); in the data active = inhibition above about 50%
MITF act: activators of MITF-driven TRPM1 promoter activity in SK-MEL-5 cells. SK-MEL-5 TRPM1-promoter luciferase, 24 h; % of positive control, neutral wells = 0. AID 588334. activation, % at 12.5 µM. actives 0.75% (n = 300,000);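 active = mean activation of at least 80% with every replicate also reaching 80%; inconclusive = mean reaches 80% but some replicate falls short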;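 note: 0% = neutral control wells and 100% = parthenolide positive control wells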
TRPM1 prom inh: MITF TRPM1 promoter inhibition in SK-MEL-5 cells | inhibition, % at 12.5 µM | AID 488899 | actives 0.83% (n = 330,000) | SK-MEL-5 TRPM1 promoter luciferase, 24 h;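 active = mean inhibition across replicates of 60% or more, whatever share of single replicates reaches that level; inconclusive = some that reach 60%, reason not given; inactive = mean inhibition across replicates below 60%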
LGR2 inh: inhibitors of bursicon-induced Drosophila LGR2 receptor cAMP signaling; HEK293 LGR2, CRE-luciferase, bursicon-stimulated, 4 h; inhibition, % at 9.99 µM; actives 0.35% (n = 380,000); AID 720647;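 active = drop in luminescence signal, shown as inhibition above about 50% in the replicate tests, limit read from the data, passing the limit was not always enough; inconclusive = probably only some replicates passing the limit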;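 note: agonist challenge used bursicon conditioned medium at about half maximal strength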
EBV LMP1 NFkB: inhibitors of Epstein-Barr LMP1-induced NF-kappaB reporter; LMP1-induced NF-kappaB luciferase reporter cells, luminescence; inhibition, % at 12.5 µM; actives 0.69% (n = 350,000); in the data active = inhibition above about 41%; inconclusive = no clear call, values can overlap the other calls;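 note: 0% = neutral control wells and 100% = reference inhibitor control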
TROY signal inh: inhibitors of TROY-dependent NF-kB signaling; Q293 LMP1-TROYcd NF-kB luciferase reporter, 4 h; inhibition, % at 10 µM; actives 0.98% (n = 360,000); AID 1347056;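 active = compounds whose plate-normalised and pattern-corrected inhibition of the luciferase reporter signal at the single screening dose is 50% or more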
The depositor's hits bear a star; ? = inconclusive; nt = no result given; ! = not active in a repeat.

SMILES	TWEAK Fn14 block	MITF act	TRPM1 prom inh	LGR2 inh	EBV LMP1 NFkB	TROY signal inh
CN(CC(=O)N1CCCCCC1)S(=O)(=O)c1ccc(Br)cc1	-12	-9	12	8	0	10
Cc1ccc(NC(=O)c2oc3ccccc3c2NC(=O)C2CCCO2)cc1C (centres undefined)	-8	104*	-102	-208	-28	-23
O=C(/C=C/c1ccccc1Cl)c1ccccc(=O)c1O	35	-6	6	9	-35	37
O=C(NCCc1ccc(Cl)cc1)C1CCC(CNc2nc(=S)[nH]c3ccccc23)CC1 (centres undefined)	-34	-76	76*	13	15	24
COc1ccc(C(=O)Nc2nc(-c3cccs3)cs2)cc1	41	45	-43	nt	-19	20
CCn1c(/C=C\c2ccccc2C)nc2ccccc2c1=O	-4	15	-15	1	-12	-19
COc1cccc(NC(=S)/C(=C(\[O-])c2ccc(OC(F)F)cc2)[n+]2ccccc2)c1	32	-2	6	-63	-3	-48
O=C(OCC(=O)N1CCCc2ccccc21)c1ccccc1[N+](=O)[O-]	-10	84*	-84	-80	-33	-55
CCCC#Cc1ccc2c(c1)O[C@@H](CN(C)C)[C@@H](C)CN([C@H](C)CO)S2(=O)=O	nt	nt	nt	-4	nt	nt
CC(=O)/C(=C(/O)c1ccccc1)c1nc2ccccc2[nH]1	-4	85*	-80	20	9	-2
Cn1c(SSc2ccc(-c3cccnc3)n2C)ccc1-c1cccnc1	69*	-41	37	-7	6	49
O=C(COC(=O)c1cccs1)c1ccc2c(c1)OCCO2	61*	46	-46	82*	-16	75*
Cc1ccccc1NC(=O)Cc1nc(COC(=O)c2ccc(S(C)(=O)=O)c([N+](=O)[O-])c2)cs1	69*	-72	73*	-13	-4	46
CN(C)C(=O)C[C@H]1C[C@H]2c3cc(NC(=O)C4CCC4)ccc3O[C@H]2[C@H](CO)O1	nt	nt	nt	1	nt	nt
CCOC(=O)c1cc(-c2ccccc2C)nn1Cc1cc(C)no1	-53	71	-68	-36	58*	-69
OC1C(O)C(O)C(O)C(O)C1O (centres undefined)	-9	-8	9	0	91*!	1
COC(=O)c1ccccc1NC1=C/C(=N\S(=O)(=O)c2cccs2)c2ccccc2C1=O	99*	-77	78*	91*	86*!	51*!
C[C@@H]1CN([C@@H](C)CO)C(=O)c2cccc(NS(C)(=O)=O)c2O[C@@H]1CN(C)C(=O)Nc1ccc2c(c1)OCO2	nt	nt	nt	-7	nt	nt
CCC(=O)Nc1ccc(N2CCN(C(=O)c3cccs3)CC2)cc1	-4	-19	21	23	16	-3
Cc1ccc(-c2cc(C(=O)N3CCOCC3)no2)cc1	86*	-22	28	63*	39	67*
COc1ccc(OC)c(NC(=O)c2cccc(N3C(=O)C4C5CCC(C5)C4C3=O)c2)c1 (centres undefined)	12	-12	13	-9	9	8
Cc1cc(OCC(=O)N(C)C2CCCCC2)cc(C)c1Cl	-35	45	-55	-6	-10	-38
CC(C)NC(=O)NCC[C@H]1CC[C@@H](NC(=O)CCN2CCCCC2)[C@@H](CO)O1	nt	nt	nt	-6	nt	nt
N#CCCn1cc(C(=O)Nc2ccc(C(=O)O)cc2)c(-c2cccc(Br)c2)n1	-3	-2	5	-9	7	-2
C(=N\Nc1nc2ccccc2[nH]1)/c1cccc2cccnc12	26	nt	14	33	71*	-3
SMILES	TWEAK Fn14 block	MITF act	TRPM1 prom inh	LGR2 inh	EBV LMP1 NFkB	TROY signal inh
CCOC(=O)N1CCN(C(=O)Nc2ccc3nc(C)c(C)nc3c2)CC1	-18	7	-6	nt	-5	-3
O=C1/C(=C/c2cccnc2)CC/C1=C\c1cccnc1	15	-5	2	8	-2	7
COc1ccccc1CNc1nc(NCc2ccccc2F)c2sccc2n1	90*	nt	nt	nt	nt	58*
COc1cccc(CN(C)CC(=O)Nc2cccc(S(N)(=O)=O)c2)c1OC	6	-6	2	-2	5	-11
Cc1oc(-c2ccoc2)nc1CN(CC1CCC(=O)N1)C(C)C (centres undefined)	1	7	-3	nt	5	6
CC(=O)Nc1ccc(SCC(=O)c2cc(C)n(-c3ccccc3F)c2C)cc1	87*	10	0	18	-16	66*
O=C(OCc1nnc(-c2ccccc2)o1)c1ccc2ccccc2n1	79*	7	-6	nt	-6	nt
FC(F)(F)c1ccccc1-n1c(-c2ccco2)n[nH]c1=S	88*	3	1	17	12	25
CC(=O)N1[C@H](C(=O)NC2CCC2)[C@@H](CO)[C@@H]2Cn3c(ccc(C4=CCCC4)c3=O)[C@@H]21	nt	nt	nt	9	nt	nt
COc1ccc2cc3cc(C(=O)NC4CC4)sc3nc2c1	67*	0	3	?	3	27
CCN(CC)c1ccc(/C=C/c2cccc[n+]2C)c(OC)c1	49	nt	68*	26	38	44
Cc1ccc2c(C)nc(Nc3nc(CSc4nc5ccccc5[nH]4)cc(=O)[nH]3)nc2c1	96*	-82	80*	32	-2	68*
Cc1ccc(NC(=O)c2ccc(OCC3CCCO3)cc2)c(C)c1 (centres undefined)	-9	-99	nt	3	7	12
COCC(=O)N[C@@H]1CC[C@H](CC(=O)NCc2ccc(Cl)cc2)O[C@H]1CO	nt	nt	nt	0	nt	nt
CC(C)CC(NC(=O)OCc1ccccc1)C(=O)NC(Cc1ccccc1)C(=O)CCl (centres undefined)	34	nt	114*	-6	2	-8
O=C(O)CSCC(=O)N1CCN(c2nc3cc(Cl)ccc3s2)CC1	62*	15	-16	-27	1	5
C=CCSc1n[nH]c(-c2ccc(OCCC)cc2)n1	-20	92*	-94	-100	-57	-73
CCOC(=O)c1cnc(Nc2nc3ccccc3o2)nc1CSC(=S)N(CC)CC	25	-13	13	nt	-5	7
CC(=O)OCC(=O)C1CCC2C3CC=C4CC(O)CCC4(C)C3CCC12C (centres undefined)	-16	5	-2	-2	-1	-13
Cc1ccc(NC(=O)COC(=O)c2ccco2)cc1	-26	0	0	-4	-1	-39
Nc1cccc2c1C(=O)N(C(=O)/C=C/c1cccc(Br)c1)C2=O	53*	-27	27	-7	-11	-16
Cc1ccc(S(=O)(=O)Nc2ccc3c(c2)C(=O)N([C@H](C)CO)C[C@H](C)[C@H](CN(C)C(=O)c2ccccc2)OCCCC[C@H](C)O3)cc1	nt	nt	nt	-16	nt	nt
O=C(CC(Nc1ccccc1Cl)C(=O)O)c1ccccc1 (centres undefined)	61*	-3	8	22	-15	65*
CNC[C@H]1OCCCC[C@H](C)Oc2ccc(NS(=O)(=O)c3cn(C)cn3)cc2C(=O)N([C@@H](C)CO)C[C@H]1C	nt	nt	nt	14	nt	nt
CC(=O)Nc1ccc(/C=C/c2nc3ccccc3o2)cc1	17	72	-67	-1	-29	-16
O=C(Nc1ccccc1F)N[C@@H]1C=C[C@H](CC(=O)N2CCCCC2)O[C@H]1CO	nt	nt	nt	6	nt	nt
CC(=O)c1ccc(N2CCC(c3cc(-c4ccc(Cl)cc4)n[nH]3)CC2)c([N+](=O)[O-])c1	62*	nt	17	nt	-2	48
